# Out of some 420,000 compounds screened, about 64,000 (15%) were called active. Roughly 27% stayed inconclusive and do not appear here. Only a sample is shown. Values without a mark were called inactive. The call rests on the fitted dose curve; in most records, active means well fitted inhibition curve with a large enough effect; inconclusive means small, poorly fitted or top-dose-only effect; inactive means flat fitted curve, though single readings scatter.
# Assay: qHTS for Inhibitors of human tyrosyl-DNA phosphodiesterase 1 (TDP1): qHTS in cells in absence of CPT; further: nearly all actives have a fitted effect of over 55% in size
# Details: DT40 Tdp1-/- hTDP1 cells, no CPT, ATP luminescence, 48 h; activity change, negative = growth inhibition: at 46.2 µM (top of the series)
# Procedure, shortened: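 Stably hTDP1-transfected Tdp1-null chicken DT40 cells were treated with library compounds minus camptothecin and grown for at least 48 hr at 37 °C, after which cellular ATP was quantified by luminescence.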
# On the % scale 0 is the no-effect control and ±100 the full control effect; potency means the concentration at half of the fitted maximal effect.
SMILES,"activity change, negative = growth inhibition",Potency
Cc1[nH]c(C)c(S(=O)(=O)N2CCN(c3cccc(C(F)(F)F)c3)CC2)c1C(=O)N1CCCCC1,,10.3 µM (active)
COc1ccc(-c2nnc(SC(=O)N3c4ccccc4Sc4ccccc43)o2)cc1,,7.94 µM (active)
COc1ccc(S(=O)(=O)NCCCc2ccccc2)cc1,-27.7%,
O=C(c1ccco1)N1CCN(C(=O)C2CC(c3ccc(F)cc3)=NO2)CC1 (stereo unspecified),8.49%,
CC/C(O)=N\S(=O)(=O)c1ccc(N=NN(C)C)cc1,-6.75%,
COc1ccc(N(CC(=O)NCC2CCCO2)C(=O)CCC(=O)Nc2nccs2)c(OC)c1 (stereo unspecified),-20.4%,
Cc1cc(C)c(OCC(=O)N(Cc2cccs2)C2CCS(=O)(=O)C2)c(C)c1 (stereo unspecified),-24.9%,
COc1cccc(NC(=O)N2C3CCCC2CC(NC(C)=O)C3)c1 (stereo unspecified),22.8%,
CC1(C(=O)NS(=O)(=O)c2ccc(C#N)cc2)CCN1C(=O)c1ccc(C2CCCCC2)cc1 (stereo unspecified),-14.8%,
COc1cc(NC(=O)c2ccc(CNc3c(N4CCCC4)c(=O)c3=O)cc2)cc(OC)c1OC,-25.3%,
COc1ccc(-c2nn3c(-c4ccc(OC)cc4)nnc3c3ccccc23)cc1,1.41%,
Cc1ccc(C(=O)Nc2ccc3[nH]c(=O)c(=O)[nH]c3c2)cc1,1.61%,
COc1ccccc1NC(=O)c1c(Br)cnn1C,-18.3%,
CC1(C)CC(CNCCC(c2ccc(F)cc2)c2ccco2)CCO1 (stereo unspecified),,14.6 µM (active)
COC1C[C@@H](O[C@@H]2C(C)C(=O)OC(C)C(C)C(O)C(C)C(=O)[C@@]3(CO3)CC(C)C(OC3OC(C)CC(N(C)C)C3O)C2C)OC(C)[C@@H]1O (stereo partly specified),-0.826%,
COc1ccnc2c1c(=O)n(Cc1cccc(F)c1)c(=O)n2C,-26.1%,
Cc1cccc(CC2(O)C(=O)Nc3ccccc32)n1 (stereo unspecified),-14.3%,
CCCCNCCS(=O)(=O)NCc1ccccc1,-17.8%,
Cc1cc(NC(=O)COc2ccc([N+](=O)[O-])cc2)no1,-27.2%,
O=C(c1cccs1)N1CCCC(c2nc(-c3ccc(F)cc3)no2)C1 (stereo unspecified),,16.4 µM (active)
Cc1cccc(CSc2nc3c(c(=O)n2C)SCC3)c1,,14.6 µM (active)
CCOc1ccc(C(=O)N2CCN(CCc3ccccn3)CC2)cc1,-26.6%,
NC(=O)c1sc(-c2ccsc2)cc1N,-17.9%,

SMILES,"activity change, negative = growth inhibition",Potency
O=C(N/N=C/c1ccc(O)c(O)c1)C1c2ccccc2Oc2ccccc21,,25.9 µM (active)
O=C(Nc1ccccc1F)c1ccccc1-c1ccccc1,-13.5%,
Cc1cc(=O)cc(C)[nH]1,-0.466%,
CC(=O)c1nn(-c2ccccc2)c(=Nc2ccccc2)cc1C,-19.2%,
Cc1nc2cc(NC(=O)CSc3nc4c(C)cccc4cc3C#N)ccc2s1,-16.2%,
CCc1ccnc(NC(=O)Nc2ccc(OCc3ccccc3)cc2)c1,-9.03%,
CCCCCc1nnc(NC(=O)c2ccc(=O)n(C)n2)s1,2.05%,
CC(=O)NN=C(C)c1ccc(NC(=O)C2CC2)cc1,-85.3%,
CCn1c(C)cc(=O)cc1-c1ccc(Cl)cc1,2.38%,
Clc1cccc(N=C2NN=C(c3ccc4c(c3)OCCO4)CS2)c1,,10.3 µM (active)
Cn1c(=O)c2c(ncn2CCc2ccccc2)n(C)c1=O,7.06%,
O=C1CC(c2ccccc2)CC2=C1C(c1ccco1)n1nc(C(F)(F)F)nc1N2 (stereo unspecified),,14.1 µM (active)
CCOc1ncccc1C(=O)N(CC)CC(=O)Nc1ccc(NC(C)=O)cc1,-13.9%,
Cc1cc(-c2n[nH]c(=S)n2-c2ccc(C)c(C)c2)no1,-4.09%,
Cc1nnc(N/N=C/c2cccs2)[nH]c1=O,-4.48%,
Cc1ccc(Cn2c(=O)n(CCCC(=O)NCc3ccccc3Cl)c(=O)c3ccccc32)cc1,-2.45%,
COc1cccc(/C=C2\SC(=S)N(CCCC(=O)N3CCOCC3)C2=O)c1,,18.4 µM (active)
Cc1ccccc1CN1CCN(C(=O)c2cccc(F)c2)CC1,-24.2%,
COc1ccc(C(=O)OCC(=O)N2CC(=O)Nc3ccccc32)cc1Br,-13.8%,
Cc1ccc(C=O)cc1Cl,-19.2%,
Cc1cc(NC(C)C)n2c(nc3ccccc32)c1C#N,-24.2%,
Cc1ccc(/C=N/NC(=S)NC2CCCCC2)o1,,4.11 µM (active)
O=C(N[C@@H](Cc1c[nH]c2ccccc12)C(=O)O)OCC1c2ccccc2-c2ccccc21,,inactive

SMILES,"activity change, negative = growth inhibition",Potency
CCCNC(=S)N1CCC(NC(=O)c2ccc(OC)cc2)CC1,-23%,
Cc1ccc(NNC(=O)c2c(F)cccc2Cl)cc1Cl,-9.04%,
CN(C(=O)CN1C(=O)S/C(=C\c2ccccc2F)C1=O)C1CCS(=O)(=O)C1 (stereo unspecified),-1.69%,
ClC1(Cl)CC1CSc1ncn[nH]1 (stereo unspecified),12.6%,
Cc1cccc(C)c1-n1c(C)cc(/C=C2\C(=O)NN(c3ccccc3)C2=O)c1C,-29.2%,
Cc1ccc(Nc2c3c(nc4ccccc24)CCC3)cc1,,18.4 µM (active)
NS(=O)(=O)c1ccc(CNC(=O)c2cccc(S(=O)(=O)N3CCc4ccccc43)c2)cc1,,9.2 µM (active)
C/C(=N\Nc1ccc([N+](=O)[O-])cc1)c1ccc(-n2nncc2C(C)(C)C)cc1,-23.8%,
O=C(CCCOc1ccccc1)NNC(=O)c1ccc(Cl)cc1,5.41%,
O=C(/C=C/c1cccc(F)c1)NC1CC1,-24.6%,
CC(=O)c1ccc(NS(=O)(=O)c2ccc(-c3cc(C)no3)s2)cc1,-26.9%,
COc1ccc(N(CC(=O)NC2CCCC2)C(=O)CS(=O)CC(=O)Nc2ccc3c(c2)OCO3)cc1 (stereo unspecified),17.1%,
COc1ccccc1N(CC(=O)Nc1ccc(C(F)(F)F)cc1)S(C)(=O)=O,4.9%,
Cc1nnc(SCC(=O)NNC(=O)c2ccc(Cl)cc2)n1CC1CCCO1 (stereo unspecified),-3.71%,
COc1ccc(NC(=O)c2ccc3oc(=O)c(S(=O)(=O)c4ccc(F)cc4)cc3c2)c(OC)c1,-18.6%,
CC1=NOC(=O)/C1=C\c1ccccc1,-19.8%,
CCc1nnc(NC(=O)c2cccs2)s1,-3.32%,
N#CCSc1nn(-c2ccc(F)cc2)c(=S)s1,-15.7%,
O=C(NC1CCN(Cc2ccccc2)CC1)c1cc(Br)c(Br)[nH]1,,16.4 µM (active)
CCOC(=O)C1(S(=O)(=O)c2ccc(Cl)cc2)CCN(Cc2ccccc2)CC1,-22%,
COc1ccc(C(=O)Nc2ccccc2C(=O)N/N=C/c2ccc(O)c(OC)c2)cc1,,20.6 µM (active)
O=C(c1cccc(N2CCCC2=O)c1)N1CCOCC1,-0.431%,
Cc1ccc(C(=O)CSc2nc3ccccc3c(=O)n2N)o1,-39.8%,

SMILES,"activity change, negative = growth inhibition",Potency
COc1ccccc1NC(=O)c1oc2ccccc2c1NC(=O)C(C)C,,16.4 µM (active)
O=C(Nc1ccc2c(c1)OCCO2)C1c2ccccc2OCC(=O)N1Cc1ccccn1 (stereo unspecified),-7.48%,
CN(C(=O)COC(=O)Cc1ccccc1[N+](=O)[O-])C1CCS(=O)(=O)C1 (stereo unspecified),-9.32%,
CCCc1nc(N)nc2c1C(=O)CC(C)(C)C2,-9.4%,
CC(C)C1=CC2=CC[C@H]3[C@](C)(C(=O)O)CCC[C@]3(C)C2CC1 (stereo partly specified),3.41% [at 9.04 µM],
Nc1nc2[nH]c(=O)c(=O)[nH]c2c(=O)[nH]1,15.7%,
COc1ccc(Cc2nnc(SCC(=O)Nc3ccc(C)c(Cl)c3)[nH]c2=O)cc1,-11.1%,
C#CCOc1ccc(C2CC(=O)Nc3c2c(C)nn3-c2nc(C)cc(C)n2)cc1 (stereo unspecified),,20.6 µM (active)
Cc1ccc(C(=O)Nc2ccc(C(=O)O)cc2)cc1S(=O)(=O)Nc1ccccc1,0.751%,
COc1cc(-c2nnc(NC(=O)C3=COCCO3)o2)cc(OC)c1OC,5.88%,
COc1ccc(CCn2c(=N)c(C(=O)NCc3ccco3)cc3c(=O)n4cccc(C)c4nc32)cc1,,11.6 µM (active)
CCCC[C@H]1COCCS(=O)(=O)N1Cc1cccc(Cl)c1,-19.5%,
Cn1c(-c2ccco2)nc2cc3ccccc3cc21,,20.6 µM (active)
O=C(Nc1ccccc1)c1ccc(NC(=O)c2cccs2)cc1,2.02%,
Cc1ccc(C(=O)O/N=C(\N)c2ccccn2)cc1Cl,-22.4%,
Cc1cc(C)cc(C(=O)NC2C(=O)N3C(C(=O)O)=C(CSc4nnc(C)s4)CSC23)c1 (stereo unspecified),7.63%,
COc1ccc(C2=CC(c3cccc(OC)c3)n3nnnc3N2)cc1 (stereo unspecified),,29.1 µM (active)
COc1cc(C(=O)N[C@@H](C)C(=O)NCc2ccco2)cc(OC)c1OC,-2.61%,
Cc1c(Cc2ccccc2)c(=O)oc2cc(OCC(N)=O)ccc12,,inactive
CCn1c(SCC(=O)Nc2ccc3c(c2)OCCO3)nnc1C(C)C,-12.3%,
COc1ccc(CCNC(=O)CCc2ccccc2O)cc1OC,-27.5%,
C/C(=N\NC(=O)c1cccc([N+](=O)[O-])c1)c1cccnc1,9.04%,
CCCSc1nc2sc3c(c2c(=O)n1-c1ccc(OC)cc1)CCN(C)C3,,14.6 µM (active)

SMILES,"activity change, negative = growth inhibition",Potency
COc1ccccc1N1CCN(CC(=O)NC(=O)NCc2ccco2)CC1,-5.84%,
Cn1c(=O)cc(SCC(=O)N2CCN(C(=O)c3ccco3)CC2)c2ccccc21,-1.28%,
COc1ccccc1/C=C/C=N/NC(=O)CN1CCN(Cc2ccccc2)CC1,-25.1%,
O=C(O)CN1c2cccc3cccc(c23)S1(=O)=O,-23.5%,
C=Cc1ccc(Cn2c(C(=O)OC)cc3sc(C)cc32)cc1,-27.6%,
O=C(C1=C[C@H](c2coc3ccccc3c2=O)C[C@H](OCc2ccc(CO)cc2)O1)N1CCOCC1,-14.3%,
Nc1scc(-c2ccncc2)c1Cl,-16.4%,
Cc1cc(NS(=O)(=O)c2ccc3oc(=O)c4ncn(C)c4c3c2)ccc1Br,-13%,
Cc1ccc2c(c1)N(CC(=O)N1CCCC(C)C1)C(=O)CO2 (stereo unspecified),-15.8%,
O=C1[C@H]2[C@@H](c3ccc(F)cc3)N3C(=O)N(c4ccc(C(F)(F)F)cc4)C(=O)[C@@]3(Cc3ccccc3)[C@H]2C(=O)N1C1CCCCC1,,11.6 µM (active)
CCOC(=O)Cc1csc(NC(=O)COc2ccc3c(C)cc(=O)oc3c2)n1,-22.8%,
CC12CCC(C(=O)N(NC(=O)c3ccccc3O)C1=O)C2(C)C (stereo unspecified),,18.4 µM (active)
C/C=C(\C)C(=O)O[C@H]1CC(C)=C2C(=O)C=C(C)C2[C@@H]2OC(=O)[C@@](C)(OC(=O)C=C(C)C)C21 (stereo partly specified),5.36% [at 9.04 µM],
CC1(C(=O)NS(=O)(=O)Cc2cccc(Cl)c2)CCN1C(=O)Cc1ccc(Cl)cc1Cl (stereo unspecified),-1.96%,
CCOc1ccc(NC(=O)C2CC(=O)N=C(N)S2)cc1 (stereo unspecified),-4.41%,
COc1c(F)c(F)c(C(=O)O)c(Nc2ccccc2C)c1F,-8.56%,
CN(C)CCOc1cccc(Br)c1,1.1%,
Nc1ccc(C(=O)OCC(=O)NC2CCCc3ccccc32)cc1[N+](=O)[O-] (stereo unspecified),-10.2%,
C=CCOC(=O)N1CCC2CC1c1cc(-c3ccc(OC)cc3)ccc12 (stereo unspecified),,16.4 µM (active)

# Reference: PubChem BioAssay AID686978 (National Center for Advancing Translational Sciences (NCATS), 2013)
